Screening data (PubChem)
Rows were chosen to be rich in hits. Some 1.1% of all compounds tested hit in one or more screens of this group.
gsp agonist = gsp mutant agonism | gsp mutant cells, cAMP HTRF, 30 min | Potency, µM (top dose mostly 76.9 µM), without a hit: at the highest dose activation (cAMP increase), hits mostly activators | 0.13% of 340,000 active | AID 624287; active means well fitted activation curve with a large enough effect; inconclusive means small, poorly fitted or top-dose-only effect, or another doubt; inactive means no such curve, though single readings can be large or run the other way; cell line not stated here;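 further: phosphodiesterase inhibitor Ro 20-1724 added with compounds to block cAMP breakdown; potency means the concentration at half of the fitted maximal effect; nearly all actives have a fitted effect of over 60% in size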
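Cells in DMEM/10% FBS with G418 were pretreated with compounds in DMSO plus […] (300 uM stock) for 30 min at 37C. cAMP was measured by HTRF (cAMP-d2 plus anti-cAMP antibody-K) after 30 min at room temperature.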
Tb PFK block = T. brucei PFK enzyme inhibition | T. brucei PFK, ADP-Glo luminescence | Potency, µM (top dose mostly 57.5 µM), for the others: top-dose activity, negative = inhibition, most hits filed as inhibitors | 0.17% of 330,000 active;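 further: potency means the concentration at half of the fitted maximal effect; 0% = uninhibited 1x PFK enzyme wells and -100% = no-enzyme wells; nearly all actives have a fitted effect of over 60% in size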
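1.25 nM PFK with 0.5 mM F6P and 0.1 mM ATP in 0.1 M TEA pH 8.0, 5 mM MgCl2, incubated 45 min at room temperature; ADP measured by ADP-Glo luminescence; compounds titrated up to 57 uM.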
RXFP1 agonist = activates the human relaxin receptor RXFP1 | Q9HBX9 | Potency, µM (series often up to 57.5 µM), for inactives: at the highest dose activation, hits mostly activators | HEK293T-RXFP1 cAMP TR-FRET, 30 min; response scale: percent of porcine relaxin response, buffer zero | 0.3% of 370,000 active; further: potency means the concentration at half of the fitted maximal effect; on the % scale 0 is the no-effect control and ±100 the full control effect; nearly all actives have a fitted effect of over 60% in size
Target sequence (Q9HBX9 whole entry, looked up): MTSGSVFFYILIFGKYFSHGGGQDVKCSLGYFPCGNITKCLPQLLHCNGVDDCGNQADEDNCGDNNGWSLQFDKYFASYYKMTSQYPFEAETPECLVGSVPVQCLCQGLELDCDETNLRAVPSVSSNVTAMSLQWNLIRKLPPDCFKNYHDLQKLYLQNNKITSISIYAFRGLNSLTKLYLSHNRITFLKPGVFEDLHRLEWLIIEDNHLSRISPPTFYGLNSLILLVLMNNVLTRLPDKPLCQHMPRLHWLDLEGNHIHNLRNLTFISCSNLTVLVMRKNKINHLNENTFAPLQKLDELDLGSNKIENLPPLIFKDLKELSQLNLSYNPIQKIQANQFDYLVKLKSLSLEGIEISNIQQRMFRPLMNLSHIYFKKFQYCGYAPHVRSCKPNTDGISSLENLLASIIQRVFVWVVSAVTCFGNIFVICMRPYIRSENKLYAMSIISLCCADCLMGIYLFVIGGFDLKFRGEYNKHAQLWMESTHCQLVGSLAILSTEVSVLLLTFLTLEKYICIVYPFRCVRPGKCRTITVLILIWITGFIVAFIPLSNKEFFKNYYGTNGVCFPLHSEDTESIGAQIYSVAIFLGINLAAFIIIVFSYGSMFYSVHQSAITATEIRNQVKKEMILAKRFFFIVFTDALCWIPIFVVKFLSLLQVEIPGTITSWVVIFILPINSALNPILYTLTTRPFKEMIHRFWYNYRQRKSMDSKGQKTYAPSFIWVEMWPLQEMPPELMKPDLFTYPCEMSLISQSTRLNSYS
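HEK293 cells stably expressing RXFP1, treated 30 min at 37C with compounds plus PDE4 inhibitor Ro 20174; cAMP measured by HTRF TR-FRET. Normalized to buffer and 29 nM porcine relaxin; EC50 by Hill fit.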
RXFP1 antagonist = blocks the human relaxin receptor RXFP1; activity change, negative = inhibition, % at 57.5 µM; HEK293-RXFP1, relaxin-stimulated cAMP HTRF, 30 min; stronger effect = lower value; AID 1259400; 0.59% of 350,000 active;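 active means activity change of -60% or lower, but not beyond a set lower limit; inconclusive means change between -60% and -40%, or beyond the set limit; inactive means change above -40%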; further: on the % scale 0 is the no-effect control and ±100 the full control effect
p53 reactivation = restores transcriptional activity of mutant p53 | H1299 p53-A138V BP100-luciferase reporter, luminescence, 24 h | AID 504706 | Potency, µM (series often up to 92.2 µM), for the others: top-dose activity change, positive = activation, actives largely listed as activators | 0.063% of 320,000 active; further: potency means the concentration at half of the fitted maximal effect; % of control where 0% means no effect; nearly all actives have a fitted effect of over 45% in size
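p53-null H1299 cells stably carrying temperature-sensitive p53-A138V and a BP100-luciferase reporter were pinned with compounds (4-point, 1:5 series) and held 24 hrs at 37 deg C. Luminescence was read 10 min after detection reagent.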
gsp antag = antagonists of gsp mutant (McCune-Albright syndrome); gsp-mutant cells, cAMP HTRF, 30 min; Potency, µM (highest dose often 76.9 µM), inactives show at the top dose activity change, negative = inhibition, usual class: inhibitors; 0.4% of 340,000 active; calls by dose curve; cell line not stated here;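 further: intracellular cAMP measured with PDE inhibitor Ro 20-1724 present during compound exposure; potency means the concentration at half of the fitted maximal effect; on the % scale 0 is the no-effect control and ±100 the full control effect; nearly all actives have a fitted effect of over 65% in size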
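HTRF cAMP measurement after 30 min RT detection following 30 min, 37C compound treatment alongside […] (added as 300 uM solution) in G418-selected cells seeded at 2000/well and grown 16–24 h.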
* hit, by the source's call; ? = inconclusive; / = no result given; [ ] = remark or other dose. Unless noted, the call rests on the fitted dose curve; in most records, active means well fitted curve in the direction sought with a large enough effect; inconclusive means small, poorly fitted or top-dose-only effect, or another doubt; inactive means no such curve, though single readings can be large; an effect the other way counts as inactive or inconclusive.

SMILES	gsp agonist	Tb PFK block	RXFP1 agonist	RXFP1 antagonist	p53 reactivation	gsp antag
COc1ccc2nc(N3C(=O)/C(=C/c4ccccc4)NC3=S)sc2c1	9%	-2%	0%	-27	8%	10%
O=C(Nc1ccc(OC(F)F)c(Cl)c1)c1cccc(OC(F)F)c1	12%	7%	0%	-21	19%	40µM*
CCc1cccc(C)c1NC(=O)CSc1nnc(CCCOc2ccc(Cl)cc2Cl)n1C	-8%	-3%	0%	-12	7%	10µM*
COc1ccccc1NC(=O)NNC(=O)c1ccc(-c2ccccc2)cc1	10%	-5%	0%	-2	-13%	-1%
CC1(C)CC(=O)c2cc(OCC(=O)NCCCN3CCN(c4ccc(F)cc4)CC3)ccc2O1	-64%	0%	0%	14	-18%	-7%
O=C(CSc1nc(-c2ccc(F)cc2)[nH]c1-c1ccc(F)cc1)Nc1ccc2c(c1)OCO2	/	/	2%	-60*	/	/
Cc1nc2sccn2c(=O)c1CCN1CCC(=C(c2ccc(F)cc2)c2ccc(F)cc2)CC1	/	-5%	4%	-67*	-2%	?
C=CCNc1ncnc2c1ncn2C1OC(CO)C(O)C1O (stereo unspecified)	25%	-1%	25µM*	0	16%	4%
COc1cnn(-c2ccc(C)cc2)c(=O)c1SCc1ccccc1	?	1%	-13%	-6	?	32µM*
CCOc1cc2c(cc1O)C(=NO)CC1C2CCC2(C)C(O)CCC12 (stereo unspecified)	-39%	/	/	7	/	0%
Clc1ccc(-c2c[n+](Cc3ccc(Cl)c(Cl)c3)c3n2CCC3)cc1	/	12µM*	0%	/	-7%	/
O=C1c2cccnc2C(=O)N1Cc1ccc(S(=O)(=O)NCc2ccco2)s1	?	3%	?	14	1%	-1%
N#Cc1c(Cl)nsc1NC(=O)c1ccccc1	36%	-1%	2%	-8	17%	32µM*
O=C(COc1ccccc1[N+](=O)[O-])OCC(=O)c1ccc(Br)s1	10µM*	-3%	/	15	12%	22%
[O-][n+]1c2c(c3c4non(O)c4ccc31)CCCC2	-51%	-2%	0%	-6	-3%	?
O=C(c1ccccc1F)N1CCN(c2ccc([N+](=O)[O-])cc2-n2cccc2)CC1	24%	-14%	-5%	/	1%	?
CSc1nc(-c2ccccc2)c(C#N)c(=O)[nH]1	?	1%	?	36	2%	16%
CCOc1ccc(C(=O)Nc2ccc3oc(-c4ccncc4)nc3c2)cc1	/	/	24%	-9	/	/
O=C1/C(=C/N(C(=O)c2ccco2)c2ccc(Cl)cc2)Sc2ccccc21	-22%	4%	4%	0	28µM*	-8%
CCCCNC(=O)CCCCn1c(=S)[nH]c2c([nH]c3ccc(OC)cc32)c1=O	21%	1%	3%	-19	-3%	0%
O=C(Nc1ccccc1)c1ccc(=O)n(Cc2ccc(F)c(F)c2)c1	-2%	-8%	-1%	-62*	-2%	-11%
Cc1ccc(C)c(N2CCN(C(=O)C3CCN(c4nc5ccc(C)cc5[nH]4)CC3)CC2)c1	/	/	4%	-69*	/	/
O=C(CCCn1c(=S)[nH]c2ccccc2c1=O)NC1CCCCC1	21%	0%	3%	-111*	-5%	8%
Cc1cccc(N2CCN(C(=O)c3ccc(CS(=O)c4cccc(Cl)c4)o3)CC2)c1C (stereo unspecified)	/	/	-1%	-32	/	/
COc1ccc(N=C(N)SCc2ccccn2)cc1	1%[15.4 µM]	-1%	2%	-2	35µM*	3%
SMILES	gsp agonist	Tb PFK block	RXFP1 agonist	RXFP1 antagonist	p53 reactivation	gsp antag
O=C(NNS(=O)(=O)c1ccc(F)cc1)c1ccccc1F	-31%	-8%	1%	-2	16%	5%
NNc1nc2c(Cl)ccc(Cl)c2s1	33%[15.4 µM]	?	-3%	-23	2%	28µM*
Cc1cccc(-n2c(-c3csc(C(C)C)c3)n[nH]c2=S)c1	17%	-8%	0%	-71*	5%	-30%
Cc1cc(N/N=C/c2ccc(O)c(C)c2O)nc(-c2ccccc2O)n1	?	15%	0%	-72*	?	-21%
O=C(c1ccc(CS(=O)Cc2ccc(Cl)cc2)o1)N1CCN(c2cccc(Cl)c2)CC1 (stereo unspecified)	36%	-21%	4%	-20	-8%	32µM*
CCOC(=O)c1ccc(N/C=C/C(=O)c2ccco2)cc1	-6%	1%	3%	-6	17%	-7%
COc1ccccc1CNC(=O)CCc1ccccc1	-8%	-4%	1%	3	/	5%
CCc1ccc(N=c2c([N+](=O)[O-])nn(-c3ccccc3)n2O)cc1	36%	?	0%	5	40µM*	-6%
Cc1ccc(C)c(N(C)C(=O)c2ccc3c(=O)n4c(nc3c2)CCCCC4)c1	-2%	-6%	-3%	-102*	19%	-6%
O=C(CCCn1c(=S)[nH]c2cc3c(cc2c1=O)OCO3)N1CCN(c2ccccc2)CC1	0%	1%	1%	-14	6%	21%
Cc1ccc(C)c(N2CCN(C(=O)C3CCN(c4nc(C)cc(C)n4)CC3)CC2)c1	-36%	6%	0%	-1	2%	35µM*
CCOc1ccc(/C(CCC(=O)O)=N/NC(=S)NCCc2ccccc2)cc1	0%[15.4 µM]	-1%	-1%	-4	-4%	-21%
COc1ccc(N(C(=O)c2snc(C(N)=O)c2N)C(C(=O)NCC2CCCO2)c2ccc(C)o2)cc1OC (stereo unspecified)	-7%	0%	-2%	-10	1%	-14%
O=C1CCSC2(C(=O)N(Cc3ccc(F)cc3)c3ccccc32)N1c1ccccc1 (stereo unspecified)	/	/	-2%	-62*	/	/
Cc1cc2oc(=O)cc(CSc3nnc(-c4cccs4)o3)c2cc1C(C)C	-21%[15.4 µM]	10%	0%	3	-17%	-4%
Cc1noc(C)c1S(=O)(=O)Nc1ccc2c(c1)C(=O)N([C@H](C)CO)C[C@H](C)[C@@H](CN(C)S(=O)(=O)c1ccccc1)O2	?	4%	/	/	-1%	7%
Clc1ccc(C=Cc2ccccn2)cc1	-14%	/	/	-12	/	-8%
Cc1ccc(C)c(CSc2cn(CC(=O)N3CCCC3)c3ccccc23)c1	/	/	18%	-74*	/	/
Cc1ccccc1OCC(=O)NNC(=O)Nc1ccc(Cl)cc1	1%	-4%	0%	6	-2%	18%
